The record followed here is PubChem BioAssay (Tox21).

Where “and” joins values, the source holds several entries; their conditions need not be identical. Equal values may be shown once. Records with an inconclusive call do not appear. Some structures have more than one record in an assay (separate samples or runs), and their calls can disagree. Calls of active or inactive are those of the source. Unless noted, calls follow the shape of the dose curve; as a rule, active = well fitted curve in the direction sought with a large enough effect in the repeat runs; inconclusive = weak or mixed curves; inactive = no such curve, though single readings can be large; an effect the other way counts as inactive or inconclusive.

A short description of experiment [1]: qHTS assay to identify small molecule agonists of the NFkB signaling pathway - cell viability counter screen (AID 1159515; calls by dose curve; also: nearly all actives have a fitted effect of over 55% in size; also: potency is read from the fitted curve at half-maximal effect). Summed up:
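Viability in NFkB-bla ME-180 cells was measured by CellTiter-Glo luminescence, 30 min room temperature, in wells already treated 5 hr with compounds and read for reporter FRET.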
(qHTS replaces the single test concentration by a dilution series.)

Experiment [2] in a line: qHTS assay to identify small molecule antagonists of the retinoid-related orphan receptor gamma (ROR-gamma) signaling pathway - cell viability counter screen (AID 1159520). Also: nearly all actives have a fitted effect of over 50% in size. Also: potency is read from the fitted curve at half-maximal effect. Summed up: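 Tet-on ROR gamma CHO cells were given compounds for 2 hr, then doxycycline hyclate at 1 uM final, and incubated 16 hr at 37 C. Viability was measured as ATP content by CellTiter-Glo luminescence.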

Experiment [3] concerns the target Nuclear receptor ROR-gamma (Homo sapiens) (UniProt P51449). The experiment in a line: qHTS assay to identify small molecule antagonists of the retinoid-related orphan receptor gamma (ROR-gamma) signaling pathway (AID 1159521; also: nearly all actives have a fitted effect of over 50% in size; also: potency is read from the fitted curve at half-maximal effect). Summed up: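 CHO cells expressing RORγ under a TET-on promoter, luciferase under RORE control. Dox 1 uM final, 16 h; compounds added 2 h prior. Luminescence decrease measured.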

Experiment [4] is described as follows: qHTS assay to identify small molecule agonists of the AP-1 signaling pathway - cell viability counter screen (AID 1159525; calls by dose curve; also: nearly all actives have a fitted effect of over 55% in size; also: potency is read from the fitted curve at half-maximal effect). Summed up:
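AP-1-bla ME-180 cells in Opti-MEM with 0.5% dialyzed FBS, compound exposure 5 h at 37 C in 15-point titration. Viability read in the same wells as ATP content by CellTiter-Glo luminescence, normalised to tetra-n-octylammonium bromide and DMSO controls.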

A short description of experiment [5]: qHTS assay to identify small molecule agonists of the RXR signaling pathway - cell viability counter screen (AID 1159529). Also: nearly all actives have a fitted effect of over 50% in size. Also: potency is read from the fitted curve at half-maximal effect. Summed up: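 Same-well viability check after the LiveBLAzer FRET read: CellTiter-Glo added, luminescence measured after 30 min at room temperature. Reporter HEK 293T cells had been treated with compounds for 16 hr following a 5 hr preincubation.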

The nature of experiment [6]: qHTS assay to identify small molecule antagonists of the retinoid acid receptor (RAR) signaling pathway - cell viability counter screen (AID 1159551). Also: nearly all actives have a fitted effect of over 35% in size. Also: potency is read from the fitted curve at half-maximal effect. Summed up: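 Following overnight attachment, C3RL4 reporter cells received DMSO-dissolved compounds and then retinol (1 uM final). Six hours later at 37 C, ATP content was measured by CellTiter-Glo luminescence.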
Experiment [7] in a line: qHTS assay to identify small molecule antagonists of the retinoic acid receptor (RAR) signaling pathway (AID 1159552; also: nearly all actives have a fitted effect of over 50% in size; also: potency is read from the fitted curve at half-maximal effect). Summed up:
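Readout: luciferase luminescence, 30 min post-reagent at RT. Setup: C3RL4 RARE reporter cells, compounds plus retinol 1 uM final, 6 hr incubation at 37 C and 5% CO2.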

A short description of experiment [8]: qHTS assay to identify small molecule agonists of the endoplasmic reticulum stress response signaling pathway - cell viability counter screen (AID 1159517; calls by dose curve; also: nearly all actives have a fitted effect of over 50% in size; also: potency is read from the fitted curve at half-maximal effect). Summed up:
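ESRE-bla HeLa cells, 1,500 per well, seeded overnight then treated with compounds for 5 hr at 37 C. After the beta-lactamase read, viability in the same wells is measured by CellTiter-Glo luminescence after 30 min at room temperature.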

Experiment [9] in a line: qHTS assay to identify small molecule agonists of the retinoic acid receptor (RAR) signaling pathway (AID 1159553). Also: potency is read from the fitted curve at half-maximal effect. Summed up: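 Cell line C3RL4, RARE luciferase reporter. Treatment: compounds in DMSO, 6 hr, 37 C, 5% CO2, after overnight plating. Detection: luminescence, 30 min RT after reagent.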
A short description of experiment [10]: qHTS assay to identify small molecule agonists of the vitamin D receptor (VDR) signaling pathway - cell viability counter screen (AID 743224). Also: nearly all actives have a fitted effect of over 50% in size. Also: potency is read from the fitted curve at half-maximal effect. Summed up: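 VDR-bla cell line, quantitative HTS format; 16 h compound incubation (37C, 5% CO2); ATP-based CellTiter-Glo luminescence measured in the reporter assay wells.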
A short description of experiment [11]: qHTS assay to identify small molecule antagonists of the vitamin D receptor (VDR) signaling pathway - cell viability counter screen (AID 743225). Also: nearly all actives have a fitted effect of over 50% in size. Also: potency is read from the fitted curve at half-maximal effect. Summed up: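 Luminescent cell viability (CellTiter-Glo) in VDR-bla HEK 293T cells after 16 h compound exposure at 37C in the presence of 3 nM final 1-alpha,25-dihydroxy vitamin D3.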
Experiment [12] can be described thus: qHTS assay to identify small molecule agonists of the AP-1 signaling pathway (AID 1159526; calls by dose curve; also: % is scaled to controls: 0 for no effect and ±100 for the full control effect).
Experiment [13] deals with Retinoic acid receptor RXR-alpha (Homo sapiens) (UniProt P19793). As to the kind of experiment: qHTS assay to identify small molecule agonists of the RXR signaling pathway (AID 1159527; calls by dose curve; also: % is scaled to controls: 0 for no effect and ±100 for the full control effect; nearly all actives have a fitted effect of over 35% in size). Summed up:
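Beta-lactamase reporter assay, agonist format. Engineered HEK 293T line, charcoal-stripped FBS at 2%, overnight (16 hr) exposure, fluorescence at 460 and 530 nm after 405 nm excitation.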

The nature of experiment [14]: qHTS assay to identify small molecule antagonists of the estrogen related receptor (ERR) signaling pathway - cell viability counter screen (AID 1224818).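 Also: series mostly up to about 46 µM; viability measured after 17.5 h of compound exposure; % is scaled to controls: 0 for no effect and ±100 for the full control effect.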 Summed up: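 Here, ERR cells are plated at 2,000 cells per well, allowed 6 h to attach, and treated with compounds in DMSO for 17.5 h at 37 C. CellTiter-Fluor is then added and fluorescence read after 30 min.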
Experiment [15] in a line: qHTS assay to identify small molecule antagonists of the estrogen related receptor (ERR) signaling pathway (AID 1224819). Summed up: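 LOPAC library screened for antagonism as reduced One-Glo luminescence in ERR reporter cells (2,000/well). Compounds were added after 6 h pre-incubation and left 18 h at 37C; reading followed a 30 min room-temperature reagent step.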
A short description of experiment [16]: qHTS assay to identify small molecule agonists of the estrogen related receptor (ERR) signaling pathway (AID 1224820). Also: % is scaled to controls: 0 for no effect and ±100 for the full control effect. Summed up:
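Cells: ERR line from NTP, 2,000/well. Pre-incubation 6 h, 37 C/5% CO2. Compound (DMSO) pin transfer, 18 h 37 C. One-Glo, 30 min RT, luminescence.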

Experiment [17] relates to estrogen-related receptor alpha (ERRalpha) with PGC-1alpha coactivator, human. As to the kind of experiment: qHTS assay to identify small molecule antagonists of the estrogen related receptor signaling pathway with the pleiotropic PPARgamma coactivator (PGC) (AID 1224821; calls by dose curve). Summed up: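 Luminescent read-out (One-Glo, 30 min at room temperature) following 18 h treatment of PGC/ERR cells at 37 C with compounds delivered in DMSO. Cells had settled 6 h at 37 C/5% CO2 before dosing.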

Experiment [18] in a line: qHTS assay to identify small molecule agonists of the estrogen related receptor signaling pathway with the pleiotropic PPARgamma coactivator (PGC) (AID 1224823). Also: % is scaled to controls: 0 for no effect and ±100 for the full control effect. Summed up: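 Steps: plate PGC/ERR cells at 2,000 cells/well; incubate 6 h, 37 C/5% CO2; pin-transfer compounds (DMSO); incubate 18 h, 37 C; add One-Glo; 30 min RT; read luminescence.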

Sequence of Retinoic acid receptor RXR-alpha (Homo sapiens) (P19793 whole entry, looked up): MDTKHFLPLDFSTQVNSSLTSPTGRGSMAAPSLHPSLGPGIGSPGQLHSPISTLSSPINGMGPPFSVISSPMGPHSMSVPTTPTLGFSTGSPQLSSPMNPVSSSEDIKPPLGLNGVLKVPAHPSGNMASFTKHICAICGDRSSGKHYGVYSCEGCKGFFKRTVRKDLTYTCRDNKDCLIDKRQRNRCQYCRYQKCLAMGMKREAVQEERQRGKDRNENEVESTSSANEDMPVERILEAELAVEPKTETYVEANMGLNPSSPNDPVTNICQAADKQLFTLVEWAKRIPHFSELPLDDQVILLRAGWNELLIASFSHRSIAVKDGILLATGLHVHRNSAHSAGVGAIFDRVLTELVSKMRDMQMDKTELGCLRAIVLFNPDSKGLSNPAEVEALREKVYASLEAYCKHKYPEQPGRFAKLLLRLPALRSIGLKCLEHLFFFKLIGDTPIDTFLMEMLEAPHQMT

Regarding `CC[C@@]1(O)C(=O)OCc2c1cc1n(c2=O)Cc2c-1nc1ccccc1c2/C=N/OC(C)(C)C`, the Potency result in experiment [1], in experiment [4] and in experiment [6] was “inactive” in each case. Also, the Potency in experiment [2] is 944 nM (active); in [3], 15 µM (active); in experiment [5], 0.848 µM (active); in [7] it was 0.119 µM (active).

Regarding `Oc1ccc(N=Nc2ccccc2)cc1`, the Potency entry in experiment [1], in [8], in experiment [3], in experiment [5], in experiment [6] and in [7] was “inactive” in each case. Also, the Potency in experiment [9] was 2.47 µM (active).

Consider `C=CC(=O)OCC(CO)(COCC(COC(=O)C=C)(COC(=O)C=C)COC(=O)C=C)COC(=O)C=C`, for which the Potency in [10] is 3.84 µM (active); in experiment [11], 5.43 µM (active); in experiment [1] it was 48.4 µM (active); in experiment [8] it was 3.42 µM (active); in experiment [3] it was 2.7 µM (active); in [4] it was 24.2 µM (active). Besides, the Potency is 8.6 µM (active) in experiment [5], 53.8 µM (active) in experiment [6], 7.6 µM (active) in experiment [7] and 0.957 µM (active) in experiment [9].

As to `CCCCCCCCCCCC(=O)NCCCN(C)C`, the Potency is 21.9 µM (active) in experiment [10]; 38.9 µM (active) in experiment [11]; 54.9 µM (active) in experiment [1]; 49 µM (active) in experiment [8]; 30.6 µM (active) in experiment [3]; 15.5 µM (active) in experiment [5]. Moreover, the Potency in experiment [7] was 54.5 µM (active).

For the compound `CC(NN)c1ccccc1` (centres undefined), the Potency entry in experiment [10], in experiment [11], in [1] and in experiment [9] was “inactive” in each case. In experiment [2], the activity, negative = cytotoxicity is 0.565% [at 19 µM] (inactive). The activity change, negative = inhibition in [3] is -0.108% [at 19 µM] (inactive). Further, in experiment [4], the viability change, negative = cytotoxic is 4.35% [at 15.8 µM] (inactive). Besides, the activation in [12] is -4.49% [at 15.8 µM] (inactive); in [13], -0.0243% [at 15.8 µM] (inactive). Moreover, the results for the activity change, negative = cytotoxicity in experiment [5] and in experiment [6] were -0.339% [at 15.8 µM] (inactive) and 1.08% [at 19 µM] (inactive), respectively. In experiment [7], the activity, negative = inhibition was 37.3% [at 19 µM] (inactive).

Take `CCC(Cl)C(Cl)C(Cl)CC(Cl)C(Cl)C(C)Cl` (centres undefined): the Potency in [10] is 38.9 µM (active). The Potency entry in experiment [1], in experiment [8], in experiment [4], in experiment [12], in experiment [6] and in [7] was “inactive” in each case. The Potency result in experiment [9] was “inactive”.

As for `CCCCCCCC/C=C\CCCCCCCCOCCO`, the Potency in experiment [10] is 25.4 µM (active); in experiment [11], 9 µM (active); in experiment [1], 31.9 µM (active); in experiment [8], 31.9 µM (active); in [3] it was 20 µM (active); in [5], 22.6 µM (active). For the same compound, the Potency entry in experiment [6] was “inactive”.

In the case of `Clc1ccccc1C(c1ccccc1)(c1ccccc1)n1ccnc1`, the Potency entry in experiment [11], in experiment [1], in [9] and in [14] was “inactive” in each case. Besides, the Potency in [2] is 24.3 µM (active) and inactive; in experiment [3] it was 2.73 µM (active) and 7.5 µM (active); in [4], 21.9 µM (active) and inactive; in [5] it was 21.9 µM (active); in experiment [6] it was 68.6 µM (active) and inactive; in experiment [7], 19.3 µM (active). Moreover, the Potency in experiment [15] is 12.8 µM (active); in experiment [17], 20.3 µM (active). Moreover, the compound was called inactive in experiment [16] and in experiment [18].

`CN1CCN(CCC(=O)N2c3ccccc3Sc3ccc(C(F)(F)F)cc32)CC1`: the Potency was 21.1 µM (active) in experiment [10], 12 µM (active) in experiment [11], 23.9 µM (active) in experiment [5] and 29.8 µM (active) in experiment [7]. The Potency entry in [1], in experiment [8] and in experiment [4] was “inactive” throughout.
